The results in this text go back to PubChem BioAssay.

Assay [1] is described as follows: resazurin metabolic signal in HepG2 cells – cell-based, resazurin fluorescence, 24 h, PK04 Diversity Set, profiling panel (AID 1172). Also: test concentration not given here. The settings on record: HepG2 viability, higher = more signal.
The nature of assay [2]: budding yeast growth changes without added modifier – OD600, strain BY4716, 24 h, basal condition, primary screen (AID 1173). The settings on record: S. cerevisiae BY4716 growth, OD600, 24 h; higher = more signal, called active from +8 up or from −8 down.
A short description of assay [3]: viability profiling in MM1S myeloma cells – cell-based, resazurin fluorescence, basal, 24 h, PK04 Diversity Set, profiling panel (AID 1174).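 Also: MM1S multiple myeloma cell line; test concentration not given here.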 The settings on record: higher = more signal, called active from +8 up or from −8 down.
Assay [4] concerns the target Dihydroorotate dehydrogenase (quinone), mitochondrial (Plasmodium falciparum (isolate 3D7)) (UniProt Q08210). Nature of the assay: inhibition of P. falciparum DHODH – biochemical, C-terminal His tag, absorbance 600 nm, primary screen (AID 1175).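 Also: recombinant parasite enzyme with a five histidine tag at its C terminus; test concentration not given here.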 The following applies: PfDHODH enzyme, DCIP absorbance 600 nm; higher = more signal, called active from +8 up or from −8 down.

Assay [5] is described as follows: inhibition of PAO1 biofilm formation – strain PAO1, LB-PBS medium, absorbance 600 nm, primary screen (AID 1176). Also: test concentration not given here. The following applies: P. aeruginosa PAO1 growth/biofilm, A600, 12 h; higher = more signal.
Assay [6] in a line: growth modulation of vineyard yeast isolate – strain RM11-1a, OD600, basal, 24 h, primary screen (AID 1177).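 Also: cultures grown under basal conditions with no added stressor; test concentration not given here.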 The following applies: S. cerevisiae RM11-1a growth, OD600, 24 h; higher = more signal, called active from +8 up or from −8 down.
Assay [7] is described as follows: growth of efflux-deficient E. coli DRC39 – strain DRC39, OD650, 24 h, E. coli filamentation inducers, primary screen (AID 1178).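 Also: growth measured as culture turbidity by optical density at 650 nm; test concentration not given here.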 The settings on record: E. coli DRC39 acrAB, higher = more signal, called active from +8 up or from −8 down.
The nature of assay [8]: growth of efflux-deficient E. coli DRC39 – strain DRC39, OD650, 48 h, E. coli filamentation inducers, primary screen (AID 1179).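 Also: screen aims at cell division blockers that make cells filament.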 The settings on record: E. coli DRC39 delta-acrAB growth, higher = more signal, called active from +8 up or from −8 down.
The nature of assay [9]: viability profiling in RPMI8226 myeloma cells – cell-based, resazurin fluorescence, basal, 24 h, PK04 Diversity Set, profiling panel (AID 1180).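 Also: RPMI8826 multiple myeloma cell line at 5000 cells per well; test concentration not given here.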 The following applies: higher = more signal. On the technique in general: The colour change of resazurin is a common sign of viable cells or microbes.
Assay [10] deals with E3 ubiquitin-protein ligase XIAP (Homo sapiens) (UniProt P98170). Description: small molecules binding XIAP protein – biophysical, small-molecule microarray, fluorescence 635 nm, primary screen (AID 1181).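 Also: score merges 667 nm emission and signal to noise over triplicate slides.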 The settings on record: higher = more signal.

The source made the active and inactive calls. Unless noted, no rule for the calls is given here.

Sequence of E3 ubiquitin-protein ligase XIAP (Homo sapiens) (P98170 whole entry, looked up): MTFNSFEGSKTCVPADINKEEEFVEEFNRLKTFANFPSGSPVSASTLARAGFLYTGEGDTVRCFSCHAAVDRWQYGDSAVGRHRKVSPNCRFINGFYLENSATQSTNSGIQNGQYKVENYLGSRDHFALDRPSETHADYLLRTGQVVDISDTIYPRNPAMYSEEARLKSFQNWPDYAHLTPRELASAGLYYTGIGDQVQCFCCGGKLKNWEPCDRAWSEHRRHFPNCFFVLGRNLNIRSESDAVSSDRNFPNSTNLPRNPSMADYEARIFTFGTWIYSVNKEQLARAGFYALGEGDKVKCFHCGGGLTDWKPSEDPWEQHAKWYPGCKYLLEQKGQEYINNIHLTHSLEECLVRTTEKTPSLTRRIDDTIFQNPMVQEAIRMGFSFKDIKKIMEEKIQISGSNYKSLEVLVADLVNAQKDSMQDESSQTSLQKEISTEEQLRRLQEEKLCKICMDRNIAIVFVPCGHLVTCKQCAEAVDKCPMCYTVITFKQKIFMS
Sequence of Dihydroorotate dehydrogenase (quinone), mitochondrial (Plasmodium falciparum (isolate 3D7)) (Q08210 whole entry, looked up): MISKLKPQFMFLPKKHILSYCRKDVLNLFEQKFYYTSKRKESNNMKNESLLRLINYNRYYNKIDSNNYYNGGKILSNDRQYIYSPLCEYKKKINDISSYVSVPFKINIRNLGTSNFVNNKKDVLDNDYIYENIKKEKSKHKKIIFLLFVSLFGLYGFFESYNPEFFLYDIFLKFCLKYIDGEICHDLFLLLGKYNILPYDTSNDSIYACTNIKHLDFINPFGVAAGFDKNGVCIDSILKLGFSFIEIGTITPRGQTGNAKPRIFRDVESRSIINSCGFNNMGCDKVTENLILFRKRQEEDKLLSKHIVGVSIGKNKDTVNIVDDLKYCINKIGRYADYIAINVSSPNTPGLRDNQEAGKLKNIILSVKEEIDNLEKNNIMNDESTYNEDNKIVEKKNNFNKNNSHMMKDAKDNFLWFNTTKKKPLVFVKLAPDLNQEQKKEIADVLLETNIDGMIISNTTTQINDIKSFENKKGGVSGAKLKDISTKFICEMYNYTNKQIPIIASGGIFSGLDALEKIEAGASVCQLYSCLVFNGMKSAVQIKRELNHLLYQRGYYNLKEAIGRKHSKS

For `C=C(COC)/C(=C/C[C@H](OC(=O)c1ccncc1)c1ccc(OCCO)cc1)c1cc(C(=O)OC)ccc1OC`, the z-score is 0.672 in assay [1]; 0.194 (inactive) in assay [2]; -0.163 (inactive) in assay [3]; -0.505 (inactive) in assay [5]; -0.402 (inactive) in assay [6]; -0.0988 (inactive) in [7]. Moreover, the values for the z-score in assay [8] and in assay [9] were 0.33 (inactive) and -0.316, respectively. Moreover, the composite z-score in assay [4] is -1.46 (inactive); in assay [10] it was 0.177.
Turning to `COCCOC(=O)N1C(=O)[C@@]2(c3cc(C#CCC(C(=O)OC)C(=O)OC)ccc31)[C@H](c1ccc(OCCO)cc1)N1[C@H](c3ccccc3)[C@H](c3ccccc3)OC(=O)[C@H]1[C@@H]2C(=O)N1CCCCCCC1`, the z-score was -0.0464 in [1]; 1.45 (inactive) in assay [2]; 0.13 (inactive) in [3]; 0.83 (inactive) in assay [5]; 2.72 (inactive) in assay [6]; -0.599 (inactive) in assay [7]. The z-score in [8] is 0.0786 (inactive); in assay [9], 0.174. For the same compound, the composite z-score was 0.551 (inactive) in assay [4] and 0.519 in assay [10].
As to `O=C1OCCC=C[C@H]2OC34C=CCN(CCN5CCOCC5)C(=O)[C@H]3N(CCCO)C(=O)[C@@H]4C12` (stereo not given in full), the z-score was -0.368 in [1]; -0.494 (inactive) in assay [2]; -0.525 (inactive) in assay [3]; -0.481 (inactive) in [5]; 0.23 (inactive) in [6]; -0.418 (inactive) in [7]. For the same compound, the z-score in [8] was -0.822 (inactive); in [9], -0.62. Besides, the figures for the composite z-score in [4] and in [10] were 0.394 (inactive) and 0.0143, respectively.
For `CCCC=C(CCC)[C@@H](NC(=O)c1ccccc1)c1ccc(C(=O)OC)cc1`, the z-score in assay [1] is 0.295; in [2] it was -0.366 (inactive); in [3] it was 0.286 (inactive); in assay [5], 2.23 (inactive); in assay [6], -0.363 (inactive); in [7] it was -0.634 (inactive). Further, the results for the z-score in assay [8] and in assay [9] were -0.078 (inactive) and -0.0265, respectively. The composite z-score is -5.83 (inactive) in [4] and 0.209 in assay [10].
As to `COCCOC(=O)N1C(=O)[C@@]2(c3cc(C#CCCO)ccc31)[C@H](c1ccc(O)cc1)N1[C@H](c3ccccc3)[C@H](c3ccccc3)OC(=O)[C@H]1[C@@H]2C(=O)N1CCc2cc(OC)c(OC)cc2C1`, the z-score was 0.458 in assay [1]; 0.537 (inactive) in [2]; 0.202 (inactive) in assay [3]; 0.318 (inactive) in assay [5]; 1.26 (inactive) in assay [6]; 0.886 (inactive) in assay [7]. Moreover, the figures for the z-score in assay [8] and in assay [9] were 0.821 (inactive) and 1.26, respectively. Further, the values for the composite z-score in assay [4] and in assay [10] were -1.1 (inactive) and -0.0272, respectively.
With `CC1CC/C=C\[C@H]2OC34C=CCN(CCN5CCOCC5)C(=O)[C@H]3N(CCCCCCO)C(=O)[C@@H]4C2C(=O)O1` (stereo not given in full), the z-score in assay [1] is -0.655; in [2] it was -0.195 (inactive); in [3], -0.513 (inactive); in assay [5], -0.717 (inactive); in assay [6], 0.615 (inactive); in assay [7], 0.125 (inactive). Moreover, the z-score is 0.602 (inactive) in [8] and 0.761 in assay [9]. In addition, the figures for the composite z-score in [4] and in assay [10] were 0.85 (inactive) and 0.288, respectively.
With `O=c1cccc(-c2ccccc2C(F)(F)F)o1`, the z-score was -0.719 in [1]; -3.23 (inactive) in assay [2]; -0.256 (inactive) in assay [3]; 0.698 (inactive) in assay [5]; -0.432 (inactive) in assay [6]; -0.736 (inactive) in assay [7]. Besides, the z-score in assay [8] was -0.275 (inactive); in [9], -0.59. The composite z-score was -0.636 (inactive) in assay [4] and 0.144 in assay [10].
For `C=CCOC(=O)[C@H]1[C@@H]2C(=O)O[C@@H](c3ccccc3)[C@@H](c3ccccc3)N2[C@@H](c2ccc(OCCOC(=O)[C@@H]3C[C@@H]4C(=O)N[C@@H](CC(C)C)C(=O)N4[C@@H]3c3ccc(O)cc3)cc2)[C@]12C(=O)Nc1ccc(I)cc12`, the z-score in assay [1] is -1.11; in assay [2], 0.637 (inactive); in [3] it was -0.0917 (inactive); in assay [5], 2.94 (inactive); in assay [6], -0.628 (inactive); in assay [7], 0.214 (inactive). Besides, the z-score in assay [8] was 1.3 (inactive); in [9], 0.518. Also, the composite z-score in assay [4] was -1.41 (inactive); in assay [10] it was -0.0232.
Regarding `C=CCOC(=O)[C@H]1[C@@H]2C(=O)O[C@@H](c3ccccc3)[C@@H](c3ccccc3)N2[C@@H](c2ccc(OCCOC(=O)[C@@H]3C[C@@H]4C(=O)N[C@@H](Cc5ccccc5)C(=O)N4[C@@H]3c3ccc(O)cc3)cc2)[C@]12C(=O)Nc1ccccc12`, the z-score was -0.648 in [1]; 1.45 (inactive) in assay [2]; -0.292 (inactive) in assay [3]; 3.66 (inactive) in [5]; 0.818 (inactive) in assay [6]; -0.631 (inactive) in assay [7]. In addition, the z-score is -0.282 (inactive) in assay [8] and -0.309 in assay [9]. Further, the composite z-score is -0.139 (inactive) in assay [4] and 0.144 in [10].
`CC(C)C[C@@H]1NC(=O)[C@@]23C(=O)N[C@@H](Cc4ccccc4)C2[C@H](C)[C@@]2(C)O[C@H]2C3/C=C/C/C=C\CNC(=O)[C@@H](CC(C)C)NC1=O` (stereo not given in full): the z-score was 0.175 in assay [1]; -1.08 (inactive) in assay [2]; -0.102 (inactive) in assay [3]; 0.0937 (inactive) in assay [5]; -0.664 (inactive) in assay [6]; 0.495 (inactive) in [7]. Besides, the z-score in [8] is -0.323 (inactive); in assay [9] it was 0.292. Besides, the composite z-score is -0.0599 (inactive) in [4] and -0.0752 in [10].
On to `CCC[C@@H]1[C@@H](Sc2ccccc2)[C@@H](C(=O)O)[C@H](c2ccc(C)cc2)N1S(=O)(=O)c1ccc(C)cc1`, for which the z-score was -0.428 in assay [1]; -1.99 (inactive) in assay [2]; -0.0959 (inactive) in assay [3]; 0.257 (inactive) in assay [5]; -0.122 (inactive) in [6]; -0.008 (inactive) in assay [7]. Further, the z-score in [8] was 0.329 (inactive); in assay [9] it was -0.862. The composite z-score in assay [4] is -1.04 (inactive); in [10], -0.0062.
`C[C@@H](OCc1ccccc1)C1NC(=O)[C@@]23C(=O)N[C@@H](Cc4ccccc4)C2[C@H](C)[C@@]2(C)O[C@H]2C3/C=C/C/C=C\CNC(=O)[C@H](Cc2ccccc2)NC1=O` (stereo not given in full): the z-score in assay [1] is -0.515; in assay [2] it was -1.29 (inactive); in assay [3], -0.614 (inactive); in [5] it was 0.0359 (inactive); in assay [6], -0.658 (inactive); in [7], 2.13 (inactive). The z-score in assay [8] is 0.5 (inactive); in assay [9], -0.302. The composite z-score in assay [4] was -0.199 (inactive); in [10] it was -0.0565.
